# Data reported in the supplement of paper PMC8728848.
# This is one part of a sample in which the strongest signals are shown more often than they occur.
# What was measured:
# Assay in all cases: glycan array binding signal (z-score within array); higher = stronger binding
# Conditions in all cases: glycan notation: IUPAC condensed, linker removed
# [1] = biological target: Fuc(a1-2)Gal(b1-3)GlcNAc(b1-3)Gal(b1-4)Glc
# Outline: (§1)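 Glycan array data were curated from 3228 arrays in the Consortium for Functional Glycomics database and kept only where the protein sequence was available. Glycan names were converted to IUPAC-condensed notation, and columns mapping to the same glycan were averaged. The binding signal is a within-array Z-score, averaged across arrays of the same protein sequence at different concentrations or buffers and across linkers. Negative Z-scores can be read as non-binding.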
# [2] = biological target: Fuc(a1-2)Gal(b1-3)[Fuc(a1-4)]GlcNAc(b1-3)[Gal(b1-4)GlcNAc(b1-6)]Gal(b1-4)Glc
# Outline: as §1
# Fuc(a1-2)Gal(b1-4)Glc = biological target: Fuc(a1-2)Gal(b1-4)Glc
# Outline: as §1
# [3] = biological target: Fuc(a1-2)Gal(b1-4)GlcNAc(b1-3)Gal(b1-4)GlcNAc(b1-2)Man(a1-3)[Fuc(a1-2)Gal(b1-4)GlcNAc(b1-3)Gal(b1-4)GlcNAc(b1-2)Man(a1-6)]Man(b1-4)GlcNAc(b1-4)GlcNAc
# Outline: as §1
# [4] = biological target: Fuc(a1-2)Gal(b1-4)[Fuc(a1-3)]GlcNAc(b1-2)Man(a1-3)[Fuc(a1-2)Gal(b1-4)[Fuc(a1-3)]GlcNAc(b1-2)Man(a1-6)]Man(b1-4)GlcNAc(b1-4)[Fuc(a1-6)]GlcNAc
# Outline: as §1
# [5] = biological target: Fuc(a1-2)Gal3S(b1-4)GlcNAc
# Outline: as §1
# [6] = biological target: Fuc(a1-2)[GalNAc(a1-3)]Gal(b1-4)GlcNAc(b1-2)Man(a1-3)[Fuc(a1-2)[GalNAc(a1-3)]Gal(b1-4)GlcNAc(b1-2)Man(a1-6)]Man(b1-4)GlcNAc(b1-4)[Fuc(a1-6)]GlcNAc
# Outline: as §1
# [7] = biological target: Fuc(a1-3)[Gal3S(b1-4)]GlcNAc
# Outline: as §1
# Fuc(a1-4)GlcNAc = biological target: Fuc(a1-4)GlcNAc
# Outline: as §1
# Gal(a1-3)Gal = biological target: Gal(a1-3)Gal
# Outline: as §1
# [8] = biological target: Gal(a1-3)Gal(b1-3)[Fuc(a1-4)]GlcNAc(b1-2)Man(a1-3)[Gal(a1-3)Gal(b1-3)[Fuc(a1-4)]GlcNAc(b1-2)Man(a1-6)]Man(b1-4)GlcNAc(b1-4)GlcNAc
# Outline: as §1
# [9] = biological target: Gal(a1-4)Gal(b1-4)GlcNAc(b1-2)Man(a1-3)[Gal(a1-4)Gal(b1-4)GlcNAc(b1-2)Man(a1-6)]Man(b1-4)GlcNAc(b1-4)GlcNAc
# Outline: as §1
# Gal(a1-6)Glc = biological target: Gal(a1-6)Glc
# Outline: as §1
# Gal(b1-3)Gal = biological target: Gal(b1-3)Gal
# Outline: as §1
# [10] = biological target: Gal(b1-3)GlcNAc(b1-2)Man(a1-3)[GlcNAc(b1-4)][Gal(b1-3)GlcNAc(b1-2)Man(a1-6)]Man(b1-4)GlcNAc(b1-4)GlcNAc
# Outline: as §1
# [11] = biological target: Gal(b1-3)GlcNAc(b1-3)Gal(b1-4)GlcNAc(b1-2)[Gal(b1-3)GlcNAc(b1-3)Gal(b1-4)GlcNAc(b1-6)]Man(a1-6)[Gal(b1-3)GlcNAc(b1-3)Gal(b1-4)GlcNAc(b1-2)Man(a1-3)]Man(b1-4)GlcNAc(b1-4)[Fuc(a1-6)]GlcNAc
# Outline: as §1
# [12] = biological target: Gal(b1-3)GlcNAc(b1-6)[Gal(b1-3)]GalNAc
# Outline: as §1
# [13] = biological target: Gal(b1-4)GlcNAc(b1-2)Man(a1-6)Man(b1-4)GlcNAc(b1-4)GlcNAc
# Outline: as §1
# Gal6S(b1-4)GlcNAc = biological target: Gal6S(b1-4)GlcNAc
# Outline: as §1
# GalNAc(a1-3)GalNAc = biological target: GalNAc(a1-3)GalNAc
# Outline: as §1
# [14] = biological target: GalNAc3S(b1-4)[Fuc(a1-3)]GlcNAc
# Outline: as §1
# [15] = biological target: Glc(a1-4)Glc(a1-4)Glc(a1-4)Glc
# Outline: as §1
# GlcA(b1-6)Gal = biological target: GlcA(b1-6)Gal
# Outline: as §1
# [16] = biological target: GlcNAc(a1-4)Gal(b1-4)GlcNAc(b1-3)Gal(b1-4)Glc
# Outline: as §1
# [17] = biological target: GlcNAc(b1-2)Man(a1-3)[GlcNAc(b1-2)Man(a1-6)]Man(b1-4)GlcNAc(b1-4)GlcNAc
# Outline: as §1
# [18] = biological target: GlcNAc(b1-2)[GlcNAc(b1-4)]Man(a1-3)[GlcNAc(b1-4)][GlcNAc(b1-2)[GlcNAc(b1-6)]Man(a1-6)]Man(b1-4)GlcNAc(b1-4)[Fuc(a1-6)]GlcNAc
# Outline: as §1
# [19] = biological target: GlcNAc(b1-3)Gal(b1-4)GlcNAc(b1-2)[GlcNAc(b1-3)Gal(b1-4)GlcNAc(b1-6)]Man(a1-6)[GlcNAc(b1-3)Gal(b1-4)GlcNAc(b1-2)Man(a1-3)]Man(b1-4)GlcNAc(b1-4)GlcNAc
# Outline: as §1
# [20] = biological target: GlcNAc(b1-3)Gal(b1-4)GlcNAc(b1-3)Gal(b1-4)GlcNAc(b1-3)Gal(b1-4)GlcNAc(b1-2)Man(a1-3)[GlcNAc(b1-3)Gal(b1-4)GlcNAc(b1-3)Gal(b1-4)GlcNAc(b1-3)Gal(b1-4)GlcNAc(b1-2)Man(a1-6)]Man(b1-4)GlcNAc(b1-4)[Fuc(a1-6)]GlcNAc
# Outline: as §1
# GlcNAc(b1-3)Man = biological target: GlcNAc(b1-3)Man
# Outline: as §1
# [21] = biological target: GlcNAc(b1-4)GlcNAc(b1-4)GlcNAc
# Outline: as §1
# [22] = biological target: GlcNAc(b1-4)GlcNAc(b1-4)GlcNAc(b1-4)GlcNAc(b1-4)GlcNAc
# Outline: as §1
# [23] = biological target: GlcNAc(b1-4)GlcNAc(b1-4)GlcNAc(b1-4)GlcNAc(b1-4)GlcNAc(b1-4)GlcNAc
# Outline: as §1
# [24] = biological target: Kdn(a2-3)Gal(b1-4)[Fuc(a1-3)]GlcNAc
# Outline: as §1
# [25] = biological target: Neu5Ac(a2-3)Gal(b1-3)GlcNAc(b1-2)Man(a1-3)[GlcNAc(b1-4)][Neu5Ac(a2-3)Gal(b1-3)GlcNAc(b1-2)Man(a1-6)]Man(b1-4)GlcNAc(b1-4)GlcNAc
# Outline: as §1
# [26] = biological target: Neu5Ac(a2-3)Gal(b1-3)GlcNAc(b1-2)[Neu5Ac(a2-3)Gal(b1-3)GlcNAc(b1-4)]Man(a1-6)[Neu5Ac(a2-3)Gal(b1-3)GlcNAc(b1-2)Man(a1-3)]Man(b1-4)GlcNAc(b1-4)GlcNAc
# Outline: as §1
# [27] = biological target: Neu5Ac(a2-3)Gal(b1-3)[Fuc(a1-4)]GlcNAc
# Outline: as §1
# [28] = biological target: Neu5Ac(a2-3)Gal(b1-4)GlcNAc(b1-2)Man(a1-3)[GlcNAc(b1-4)][Neu5Ac(a2-3)Gal(b1-4)GlcNAc(b1-2)Man(a1-6)]Man(b1-4)GlcNAc(b1-4)GlcNAc
# Outline: as §1
# [29] = biological target: Neu5Ac(a2-3)Gal(b1-4)GlcNAc(b1-6)[Neu5Ac(a2-3)Gal(b1-3)]GalNAc
# Outline: as §1
# [30] = biological target: Neu5Ac(a2-3)Gal(b1-4)GlcNAc6S
# Outline: as §1
# [31] = biological target: Neu5Ac(a2-6)Gal(b1-4)GlcNAc(b1-2)Man(a1-3)[GlcNAc(b1-2)Man(a1-6)]Man(b1-4)GlcNAc(b1-4)GlcNAc
# Outline: as §1
# [32] = biological target: Neu5Ac(a2-6)Gal(b1-4)GlcNAc(b1-3)Gal(b1-4)GlcNAc(b1-3)GalNAc
# Outline: as §1
# [33] = biological target: Neu5Ac(a2-6)Gal(b1-4)GlcNAc(b1-3)GalNAc
# Outline: as §1
# [34] = biological target: Neu5Ac(a2-6)GalNAc(b1-4)GlcNAc
# Outline: as §1
# [35] = biological target: Neu5Ac(a2-6)GlcNAc(b1-4)GlcNAc(b1-4)GlcNAc
# Outline: as §1
# Neu5Ac(b2-6)GalNAc = biological target: Neu5Ac(b2-6)GalNAc
# Outline: as §1
# [36] = biological target: Neu5Gc(a2-3)Gal(b1-3)GlcNAc
# Outline: as §1
# [37] = biological target: Neu5Gc(a2-8)Neu5Gc(a2-6)Gal(b1-4)GlcNAc
# Outline: as §1
binder,measurement,setting,value
Mg1lysM (Mycosphaerella graminicola) (protein) QRNPITITPQFDCGATNSQQYVARSGDTLTKIAQEIYHDVVGVCDIARANNLADPNRIDAGTPYTIPINCQTYDRNSCL,glycan array binding signal (z-score),[1],-0.073
same,glycan array binding signal (z-score),[2],-0.074
same,glycan array binding signal (z-score),Fuc(a1-2)Gal(b1-4)Glc,-0.06
same,glycan array binding signal (z-score),[3],-0.081
same,glycan array binding signal (z-score),[4],0.076
same,glycan array binding signal (z-score),[5],-0.038
same,glycan array binding signal (z-score),[6],-0.079
same,glycan array binding signal (z-score),[7],-0.075
same,glycan array binding signal (z-score),Fuc(a1-4)GlcNAc,-0.078
same,glycan array binding signal (z-score),Gal(a1-3)Gal,-0.086
same,glycan array binding signal (z-score),[8],-0.048
same,glycan array binding signal (z-score),[9],-0.061
same,glycan array binding signal (z-score),Gal(a1-6)Glc,-0.075
same,glycan array binding signal (z-score),Gal(b1-3)Gal,-0.061
same,glycan array binding signal (z-score),[10],0.125
same,glycan array binding signal (z-score),[11],0.02
same,glycan array binding signal (z-score),[12],-0.054
same,glycan array binding signal (z-score),[13],-0.083
same,glycan array binding signal (z-score),Gal6S(b1-4)GlcNAc,-0.051
same,glycan array binding signal (z-score),GalNAc(a1-3)GalNAc,0.308
same,glycan array binding signal (z-score),[14],0.01
same,glycan array binding signal (z-score),[15],-0.073
same,glycan array binding signal (z-score),GlcA(b1-6)Gal,-0.062
same,glycan array binding signal (z-score),[16],-0.084
same,glycan array binding signal (z-score),[17],-0.057
same,glycan array binding signal (z-score),[18],-0.071
same,glycan array binding signal (z-score),[19],-0.06
same,glycan array binding signal (z-score),[20],-0.081
same,glycan array binding signal (z-score),GlcNAc(b1-3)Man,-0.057
same,glycan array binding signal (z-score),[21],16.5
same,glycan array binding signal (z-score),[22],11.9
same,glycan array binding signal (z-score),[23],7.47
same,glycan array binding signal (z-score),[24],-0.081
same,glycan array binding signal (z-score),[25],-0.076
same,glycan array binding signal (z-score),[26],0.149
same,glycan array binding signal (z-score),[27],-0.096
same,glycan array binding signal (z-score),[28],-0.076
same,glycan array binding signal (z-score),[29],-0.062
same,glycan array binding signal (z-score),[30],-0.075
same,glycan array binding signal (z-score),[31],-0.054
same,glycan array binding signal (z-score),[32],-0.091
same,glycan array binding signal (z-score),[33],-0.076
same,glycan array binding signal (z-score),[34],0.004
same,glycan array binding signal (z-score),[35],4.06
same,glycan array binding signal (z-score),Neu5Ac(b2-6)GalNAc,-0.076
same,glycan array binding signal (z-score),[36],-0.04
same,glycan array binding signal (z-score),[37],-0.072
